High-throughput results (PubChem)
LASV entry inh = qHTS for Inhibitors of binding or entry into cells for Lassa Virus. Lassa virus pseudotyped entry inhibition, cell-based qHTS. Potency, µM (doses to about 49.2 µM), inactives show at the highest dose activity change, negative = inhibition, actives largely listed as inhibitors. actives 4.1% (n = 18,000)
MARV entry inh = qHTS for Inhibitors of binding or entry into cells for Marburg Virus. actives 6.5% (n = 18,000). Marburg virus pseudotype entry/binding inhibition, cell-based. Potency, µM (doses to about 49.2 µM), for the others: top-dose activity change, negative = inhibition, actives largely listed as inhibitors
* hit, by the source's call; ? = inconclusive; . = no result shown; ! = repeats disagree; [ ] = another dose, or the depositor's remark. Rows were chosen to be rich in hits. Some 7.1% of all compounds tested hit in one or more screens of this group. The call rests on the fitted dose curve; tested in HEK293 cells. On the % scale 0 is the no-effect control and ±100 the full control effect; potency means the concentration at half of the fitted maximal effect.

SMILES	LASV entry inh	MARV entry inh
COc1ccccc1CNCCCCCCNCCCCCCCCNCCCCCCNCc1ccccc1OC	?	7.9µM*
C[C@H]1CC[C@H]2C(=O)N(Cc3ccccc3)C[C@@H](O)CN2[C@H]1c1cccc(Br)c1	.	10%[8.59 µM]
CNCCCCCCCCSc1nc(C(C)C)ccc1C(=O)c1cccs1	?	5.6µM*
COC1=C[C@@H](C(=O)N[C@H]2CCCC[C@H]2NC(C)=O)[C@@H](C)[C@H](c2ccccc2)CC1=O	?	-13%[8.59 µM]
CC(N)C(O)c1ccc(O)c(O)c1 (centres undefined)	-8%	11µM*!
COc1ccc2c(c1)C13CCCC[C@@H]1C(C2)N(C)CC3 (some centres undefined)	0%[17.8 µM]	?
O=C(Nc1n[nH]c2nc(-c3ccco3)ccc12)C1CC1	.	-14%
COc1cc(C(=O)OCCCN2CCCN(CCCOC(=O)c3cc(OC)c(OC)c(OC)c3)CC2)cc(OC)c1OC	?	7.1µM*
CCn1c(-c2nonc2N)nc2ccccc21	19%	?
Cc1ccc(S(=O)(=O)NC(=O)N[C@@H](C)Cc2ccccc2)cc1	-11%	-4%
O=C(OCc1cn([C@H]2C[C@H](c3ccc(Cl)cc3)N(C(=O)c3cccs3)C[C@H]2O)nn1)c1ccccc1	.	-22%
CCC1CN2CCc3cc(OC)c(OC)cc3C2CC1CC1NCCc2cc(OC)c(OC)cc21 (centres undefined)	5.6µM*	5µM*
COc1cc(COc2cc(N)c(Cl)cc2C(=O)CCC2CCN(CCNS(C)(=O)=O)CC2)cc(OC)c1	?	7.9µM*
CNCCNS(=O)(=O)c1cccc2cnccc12	23%	-16%
COC(=O)CC=C[C@@H](C)[C@H](OC)c1cc(F)ccc1Br	-10%[8.59 µM]	59%[8.59 µM]
C=C1C(=O)O[C@@H]2[C@H]3O[C@]3(C)CCC=C(C)CC[C@@H]12	22µM*	16µM*
COC(=O)[C@H]1[C@@H](c2ccccc2)NC(=O)N(CCc2cc(OC)c(OC)c(OC)c2)[C@@H]1C	3%[8.59 µM]	-24%[8.59 µM]
COc1c2c(c(C(=O)/C=C/C(C)=C/c3ccccc3)c3c1OCO3)CCN(C)C2	-11%	16µM*
COc1ccc(CNc2nc(-c3ccoc3)nc3ccccc23)c(OC)c1	-9%	-25%
CCN[C@H](C)Cc1cccc(C(F)(F)F)c1	-14%[107 µM]	-24%[107 µM]
Cc1cc2c(c(=O)n1Cc1ccccc1)[C@H]1O[C@](c3ccsc3)(Cc3ccccc31)O2	5%[8.59 µM]	-12%[8.59 µM]
C[C@H]1C[C@H](C)C(=O)[C@@H]([C@H](O)CC2CC(=O)NC(=O)C2)C1	3.2µM*	?
COC1=CC2C(=O)C(C1=O)C1c3ccccc3CC21 (centres undefined)	-17%[8.59 µM]	-3%[8.59 µM]
CCCCCCCc1cc2ccccc2c2c(C(C)=O)c(-c3ccccc3)c(C(=O)OC)n12	6%[8.59 µM]	-16%[8.59 µM]
COCOCCn1cc(CN2CCS(=O)(=O)N(Cc3ccc(-c4cccc(N(C)C)c4)cc3)C(C)C2=O)nn1 (centres undefined)	18%	9%
SMILES	LASV entry inh	MARV entry inh
C[C@]12CC[C@H]3[C@@H](CC=C4C[C@@H](O)CC[C@@]43C)[C@@H]1CC[C@@H]2O	-10%	25%
Fc1ccc([C@@H]2CCNC[C@H]2COc2ccc3c(c2)OCO3)cc1	?	5.6µM*
CSC[C@H]1CN(CCc2ccccc2)C(=O)[C@H]1CC(=O)Nc1ccc(Br)cc1	12%	12%
N[C@@H](Cc1ccc(O)cc1)C(=O)O	-8%	11%
O=S1(=O)CCSCCN1Cc1ccc(F)cc1F	18%	23%
CCCNC(=O)N1C2=NC(C(=O)OC)=C(C(=O)OC)[C@@H]3N(C)c4ccccc4[C@]23C[C@H]1C(=O)OC	-6%[8.59 µM]	7%[8.59 µM]
C=C(C)C(=O)c1ccc(OC)cc1	-17%	-14%
N#Cc1cccc(Nc2nccc(-c3cnn4ncccc34)n2)c1	.	0.025µM*
COC(=O)CC=C1c2ccccc2[C@@H](OC)[C@@H]1C	38%[8.59 µM]	16%[8.59 µM]
CCN(CC)CCOc1ccc(-c2nc3cc(Cl)ccc3s2)cc1	?	13µM*
C[N+]1(C)[C@@H]2CC[C@H]1CC(OC(=O)c1c[nH]c3ccccc13)C2 (some centres undefined)	-8%	6%
CCCCCCCCc1ccc(-c2ccc(C(=O)O)cc2)cc1	9%	-1%
